Screening data: PubChem BioAssay, National Center for Advancing Translational Sciences (NCATS)
Only some compounds are listed: those with a hit (about 7.8% of all), similar ones and a draw of the others.
Vaccinia mCherry: inhibitors of vaccinia virus infection (mCherry reporter signal) | Vaccinia virus mCherry reporter infection, fluorescence | Potency, µM (series often up to 36.5 µM), without a hit: at the top dose activity change, negative = inhibition, hits mostly inhibitors | 0.63% of 310,000 active | AID 720579; calls by dose curve; tested in A549 cells; further: potency means the concentration at half of the fitted maximal effect; nearly all actives have a fitted effect of over 35% in size
HCV inhibitor: inhibitors of hepatitis C virus infection; Huh7.5.1 HCVcc-Cre infection, luciferase reporter, 44 h; 3.4% of 340,000 active; Potency, µM (highest dose often 41.8 µM), for inactives: at the top dose activity change, negative = inhibition, most hits filed as inhibitors; active means well fitted inhibition curve with a large enough effect; inconclusive means small, poorly fitted or top-dose-only effect, or another doubt; inactive means no such curve, though single readings can be large or run the other way; further: potency means the concentration at half of the fitted maximal effect
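Cells seeded at 1,000/well and cultured 4 h, then compounds added followed by HCVcc-Cre virus (~0.5 moi). After 44 h further culture, luciferase substrate was added, plates held 15 min at room temperature, and luminescence read for 15 sec.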
MARV entry inh: Marburg virus entry inhibition. Marburg virus pseudotyped entry inhibition, cell reporter. Potency, µM (doses to about 37.8 µM), without a hit: top-dose activity change, negative = inhibition, hits mostly inhibitors. 1.8% of 300,000 active. AID 540276; calls by dose curve; tested in HEK293 cells; further: potency means the concentration at half of the fitted maximal effect
Vaccinia Venus: vaccinia inhibition (Venus reporter). Potency, µM (titrated, usually from 36.5 µM), without a hit: top-dose activity change, negative = inhibition, usual class: inhibitors. Vaccinia virus Venus reporter expression, fluorescence. 0.46% of 330,000 active; calls by dose curve; tested in A549 cells; further: potency means the concentration at half of the fitted maximal effect; nearly all actives have a fitted effect of over 30% in size
HCMV antiviral: inhibitors of human cytomegalovirus; 4.5% of 410,000 active; HFF cells, HCMV-luciferase reporter, 72 h; active compounds read low; activity change, negative = inhibition, % at 57.5 µM; in the data active means activity change below about -60%; inconclusive means no clear call, values can overlap the other calls; inactive means above about -39%
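Compounds were evaluated in HFFs infected with an HCMV luciferase reporter virus (MOI 1 PFU/cell). Luciferase in lysates collected 72 h post infection served as the replication measure.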
LASV entry inh: Lassa virus entry inhibition; Lassa virus pseudotype entry inhibition, cell reporter; Potency, µM (highest dose often 37.9 µM), for inactives: at the top dose activity change, negative = inhibition, most hits filed as inhibitors; 1.2% of 300,000 active; calls by dose curve; tested in HEK293 cells; further: potency means the concentration at half of the fitted maximal effect; nearly all actives have a fitted effect of over 50% in size
Active calls of the source: *; i = inactive; ? = inconclusive; / = no result given; [ ] = dose if it differs, or a comment. On the % scale 0 is the no-effect control and ±100 the full control effect.

SMILES | Vaccinia mCherry | HCV inhibitor | MARV entry inh | Vaccinia Venus | HCMV antiviral | LASV entry inh
ClC1=C(Cl)C(Cl)=C(Cl)C1=C/C=C/c1ccccc1 | / | 8.91µM* | / | / | ? | /
COc1ccc2c(c1)cc1n2CCN=C1N | -22.9% | -13.9% | 10.3µM* | -21.0% | 11.7 | 1.7%
CCOc1ncccc1C(=O)Nc1ccc(OC)c(S(=O)(=O)N2CCCCC2)c1 | -15.9% | ? | -2.0%[46.1 µM] | -4.2% | 5.0 | -18.4%
O=c1oc2ccccc2n1CCCOc1ccccc1Cl | -4.8% | / | 8.0%[46.1 µM] | 3.2% | 71.9 | ?
CCCOc1cccc(-c2cc(C(=O)N/N=C/c3ccccn3)c3ccccc3n2)c1 | ? | ? | ? | -6.7% | -113.1* | ?
CC(C)(O)/C=C/C(=O)[C@](C)(O)C1[C@H](O)C[C@@]2(C)C3CC=C4C(C[C@H](O)[C@@H](O)C4(C)C)[C@]3(C)C(=O)C[C@]12C (some centres not stated) | ? | ? | / | 1.58µM* | / | /
Cc1cc(C(=O)CCl)c(C)n1-c1cccc([N+](=O)[O-])c1 | i | ? | 10µM* | -3.1% | -95.4* | ?
CCOc1ccccc1NC(=O)CC(c1ccc(F)cc1)N1Cc2ccccc2C1=O (configuration not stated) | -9.0% | / | / | -2.0% | -36.3 | -15.7%[46.1 µM]
O=C(O)C(Cc1ccccc1)N1CCS(=O)(=O)CC1 (configuration not stated) | -0.2% | 2.3% | 18.5%[46.1 µM] | 2.9% | ? | -11.4%
CC(C)Oc1cc(F)ccc1-c1cc(C(=O)Nc2cccc(C(F)(F)F)c2)[nH]n1 | 10.6% | / | / | -24.1% | -63.9* | /
CCN(CC)CCNC(=O)c1cc2c(s1)-c1ccccc1SC2 | / | 11.2µM* | / | / | -71.9* | /
CN1OC(C)(CC(=O)NCc2ccccc2)N=C1c1ccccc1 (configuration not stated) | / | / | / | / | -7.7 | /
O=C(CSc1nc2ccc(Cl)cc2[nH]1)NC1CCCc2ccccc21 (configuration not stated) | -6.8% | ? | ? | 0.6% | -73.6* | -25.0%[46.1 µM]
COc1ccc(CN(C(=O)Cc2coc3ccc(C)cc23)C2CCS(=O)(=O)C2)cc1 (configuration not stated) | -1.5% | / | -1.2%[46.1 µM] | 4.0% | -0.6 | -9.5%[46.1 µM]
COC(=O)C1=C(C)N(CC2CC2)C(N(C)Cc2ccc(OC)cc2)=NC1c1ccccc1 (configuration not stated) | / | / | -14.1%[14.2 µM] | / | / | /
Cc1oc2c(C)c3oc(=O)c(CCC(=O)NCCCn4ccnc4)c(C)c3cc2c1C | -15.0% | 10µM* | / | -5.8% | -37.0 | /
Cc1ccc(C)c(NS(=O)(=O)c2cc(C(=O)Nc3ccccc3-c3ccccc3)ccc2C)c1 | / | ? | ? | / | -34.3 | ?
O=C(O)c1cccc(N/N=C/c2ccc(-c3ccccc3)cc2)c1 | -27.2% | 2.8% | ? | -16.1% | 109.3 | 8.91µM*
COc1ccc(CCNC(=O)c2ccc(CNS(=O)(=O)c3ccc(C(C)(C)C)cc3)cc2)cc1OC | i | ? | -0.9% | -2.4% | 49.5 | -16.1%
CC(=O)N1CCSc2ccc(S(=O)(=O)NCCc3ccc(Cl)cc3)cc21 | -17.5%[7.34 µM] | 11.2µM* | / | -2.1%[7.34 µM] | -60.1* | /
COc1cc2c(c(OC)c1OC)-c1c(cc(OC)c(OC)c1OC)C[C@](C)(O)[C@@H](C)C2 | i | 18.1% | / | 2.5% | 11.7 | /
CCOCCc1nn2c(=O)cc(COC(=O)c3ccc(NC(=O)c4ccc(F)cc4)cc3)nc2s1 | -6.2% | / | / | -4.1% | 12.0 | ?
COc1ccc(-c2cn(-c3ccc(Cl)cc3)c3[n+]2CCCCC3)cc1 | i | -2.6% | -17.8% | -15.9% | -66.0* | ?
N[C@@H](CSS(=O)(=O)O)C(=O)O | -21.6% | / | / | -19.9% | / | /
COC(=O)[C@@H]1[C@@H](CO)[C@@H]2Cn3c(cccc3=O)[C@@H]2N1C(=O)c1ccccc1 | / | / | / | / | -5.0 | /
SMILES | Vaccinia mCherry | HCV inhibitor | MARV entry inh | Vaccinia Venus | HCMV antiviral | LASV entry inh
CC(=O)Nc1nc2c(ccc3ccccc32)s1 | / | ? | / | / | 118.6 | /
CCNc1nc(NCC)n2c(SC(C)C(=O)c3ccc(C)cc3)nnc2n1 (configuration not stated) | -14.1% | ? | 11.6µM* | ? | ? | -13.5%
COc1ccc2[nH]c(=O)c(CN(Cc3cccs3)S(=O)(=O)c3c(C)ccc4nsnc34)cc2c1 | / | 11.2µM* | ? | / | -102.5* | 13µM*
COc1ccc(-c2csc(C(C)(O)c3cccc(OC)c3)n2)cc1 (configuration not stated) | ? | / | / | -27.6% | -65.3* | /
CC(=O)c1sc2c(c1C)c(=O)n(-c1ccc(Cl)cc1)c(=O)n2Cc1ccc(Cl)cc1 | -13.9% | / | ? | -5.0% | 16.5 | ?
Cc1ccc(C)c2sc(N3CCN(C(=O)c4ccc([N+](=O)[O-])o4)CC3)nc12 | ? | ? | 12.6µM* | ? | -7.2 | ?
CCn1cc2nc(SCc3cccc(OC)c3)n(Cc3ccc(Cl)cc3)c(=O)c2n1 | -25.1% | / | ? | -25.4% | -24.3 | ?
Cc1ccc(CNC(=O)COC(=O)c2ccccc2OCC(=O)Nc2ccc(Br)cc2)cc1 | i | / | / | -14.2% | / | /
COc1ccc(S(=O)(=O)Nc2ccc3cn[nH]c3c2)cc1C | -15.7% | -19.9% | ? | -13.7% | 14.5 | 2.2%
COc1ccc(-c2cc(NC=O)c3ncc(-c4ccc(C(C)=O)cc4)n3c2)cc1OC | ? | / | / | ? | 44.4 | /
CCc1ccc2oc(-c3ccc(OC)cc3)cc(=Nc3c(C)n(C)n(-c4ccccc4)c3=O)c2c1 | / | 10µM* | / | / | ? | /
COc1ccc(OC)c(Nc2nc(-c3sc(NC(=O)CC(C)C)nc3C)cs2)c1 | ? | 2.82µM* | / | ? | ? | /
O=C(NCc1cccnc1)O[C@H]1CC[C@@]23CCCN2C(=O)CCC[C@H]3[C@H]1Cc1ccccc1 | / | / | / | / | -4.5 | /
COc1ccc(CN(C)C[C@@H]2OCCCC[C@H](C)Oc3ccc(NC(=O)Nc4ccc(F)cc4)cc3C(=O)N([C@H](C)CO)C[C@H]2C)cc1 | i | / | / | -18.7% | -101.7* | /
COc1ccc(NC(=O)Cn2c(SCc3ccc(F)cc3)nc3cccnc32)c(OC)c1 | -14.2% | / | / | -16.4% | 33.5 | 24.7%[46.1 µM]
C#CC[N+](C)(C)CCCCCCCCCCCC | 8.91µM* | ? | ? | 7.94µM* | -97.8* | ?
C=C(C)C[C@@]1(c2ccccc2)Oc2ccccc2C2=NCCN=C21 | / | / | -20.7%[14.2 µM] | / | / | /
C=C(C(=O)c1ccccc1)C(C(=C)C(=O)c1ccccc1)c1ccc(OC)cc1 | / | 3.55µM* | / | / | -99.8* | /
Cc1nc2c(cnn2-c2ccccc2Cl)c(=O)n1-c1ccc(N2CCC(C)CC2)cc1 | / | 12.6µM* | ? | / | -63.0* | ?
